Screens: PubChem, several laboratories
A selection: hits, their analogues and other compounds. The true share with any hit is near 2.8%.
Platelet DG rel: inhibitors of platelet dense granule secretion, primary screen, cell-based, MLPCN, human platelets; inhibition, %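 (compounds screened at 7.5 µM in platelet-rich plasma)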; 300,000 tested, 0.22% active; human platelet-rich plasma, SFLLRN dense granule ATP release, luminescence;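 active = mean replicate score, as percent of positive control, at or above 50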
AHR act: AHR activators, primary screen, cell-based, luminescence, luciferase reporter, human; activation, % at 5 µM; Aryl hydrocarbon receptor (Homo sapiens), P35869; AHR-responsive luciferase reporter cells; AID 2796, 2010; 320,000 tested, 2.5% active; in the data active = activation above about 47%
HIF activator: HIF pathway transcriptional activators, primary screen, cell-based, U2OS HRE-luciferase, luminescence. 300,000 tested, 0.32% active. activation, % at 7.5 µM (by protocol). U2OS HRE-luciferase reporter; normalized: DMSO 0%, desferrioxamine 100%. AID 1910, 2009;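 active = mean activation of at least 10% of the iron chelator positive control signal, with at least half of replicates also reaching 10%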
PolyA inhibitor: polyadenylation inhibitors in yeast reporter cells, primary screen, luminescence, S. cerevisiae; S. cerevisiae SKY197-pL101 polyadenylation reporter, beta-gal luminescence; efflux-impaired pdr1/pdr3 knockout yeast; score 100 = 6 SD above DMSO; activity score, % at 12 µM; 300,000 tested, 0.02% active; AID 1875, 2009;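 active = lowest replicate activity score at least 50, where 100 means six control SD above control mean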;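 also: yeast exposed to compound for 9 h at 30 °C; higher score means more reporter readthrough which indicates perturbed polyadenylation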
p-CIP stab down: p/CIP-EGFP fusion destabilizers, primary screen, fluorescence, F442A cells; 16 h; decrease of EGFP signal, % at 10 µM; 290,000 tested, 0.01% active;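 active = EGFP signal decrease of at least 30% at 10 µM or well 3 SD below plate mean, unless failing retest; inactive = the rest, including hits failing retest or dose response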
A number is an active result; n = inactive; x = no result shown.

SMILES	Platelet DG rel	AHR act	HIF activator	PolyA inhibitor	p-CIP stab down
COC(=O)c1c(NC(=O)C(=O)N2CCCC2)sc2c1CC(C)(C)OC2	n	n	n	n	n
Cc1ccc(-c2c(C#N)c(N)n3c(nc4ccccc43)c2C#N)cc1	n	49	n	n	n
COc1cc2ncnc(NCc3ccc4c(c3)OCO4)c2cc1OC	n	63	n	n	n
CC1CCCCC1NC(=O)CCn1ccc2cc(S(=O)(=O)N3CCCC3)ccc21 (stereo unspecified)	n	n	n	n	n
COc1ccc(OCCCC(=O)OC(C)C(=O)Nc2ccc(NC(C)=O)cc2)cc1 (stereo unspecified)	57	n	n	n	n
Cc1nc(Nc2ccccc2O)c2oc3ccccc3c2n1	n	x	n	n	n
Cc1ccc(-c2nc(CS(=O)CC(=O)NCCN3CCCCCC3)c(C)o2)cc1 (stereo unspecified)	n	n	n	n	n
Cc1c(/C=N/NC(=O)C(NC(=O)c2ccc3c(c2)OCO3)C(C)C)c2ccccc2n1C (stereo unspecified)	n	51	n	n	n
Cc1cccc2c1nc(-c1ccccc1)n1nnnc21	n	56.9	n	n	n
CN1C(=O)/C(=C/c2ccccc2OCc2cccc(F)c2)N(C)C1=S	n	50.4	n	n	n
O=C(O)C1CCN(C(=O)c2ccc3c(c2)OCO3)CC1	n	n	n	n	n
O=C(NCc1ccccc1)C(c1cccs1)N(C(=O)c1csnn1)C1CC1 (stereo unspecified)	n	n	n	n	n
COc1ccc(-c2cn(CCN)c(-c3ccncc3)n2)cc1	x	n	x	x	x
COc1ccccc1NC(=O)CSc1nnc(CC(=O)Nc2ccccc2F)n1C	n	n	n	n	n
Cn1cc(CN2CCC(C(=O)Nc3cccc(-c4cscn4)c3)CC2)cn1	n	n	73	n	n
Cc1cc2nc(-c3ccc(=O)[nH]c3)n(Cc3ccccc3)c2cc1C	n	79	n	n	n
C/C(=N\OC(=O)Nc1ccc(Cl)cc1)c1ccc(F)c(F)c1	n	n	n	n	n
COc1ccc(CCC(=O)OCC(=O)Nc2ccccc2)cc1	n	n	n	n	n
CCC(C)(C)NC(=O)C(c1ccc(C)cc1)N(Cc1ccco1)C(=O)CCC(=O)Nc1nccs1 (stereo unspecified)	n	n	n	n	n
N#Cc1ccsc1NC(=O)C1CC(=O)N(Cc2ccccc2)C1 (stereo unspecified)	n	n	n	n	x
COC(=O)c1ccc(NC(=O)COC(=O)COc2cccc3c2OC(C)(C)C3)cc1	x	n	x	x	x
Nc1ccccc1O	x	74	x	x	x
COc1cc(C(Nc2ccccn2)c2ccc3ccc(C)nc3c2O)cc(OC)c1O (stereo unspecified)	n	n	n	n	n
O=C(Nc1ccccc1N1CCOCC1)c1cccc([N+](=O)[O-])c1	n	67	n	n	n
O=C1C=C(c2ccccc2)OC(=O)C1C(=O)c1ccccc1 (stereo unspecified)	n	n	n	121	n
SMILES	Platelet DG rel	AHR act	HIF activator	PolyA inhibitor	p-CIP stab down
O=C(NCc1ccc(/C=c2\sc3n(c2=O)CCN=3)o1)C(=O)Nc1ccccc1	n	n	n	n	n
Nc1nonc1C(=Nc1ccc(Br)cc1)NO	n	66	n	n	n
CCCCn1c(SCC(=O)NCCOC)nc2ccc(N3CCOCC3)cc2c1=O	n	n	n	n	n
COc1ccc(NC(=O)CCc2ccccc2)cc1NC(=O)c1ccco1	n	n	x	n	n
O=C(Nc1cccc(F)c1)C1CCCN(C(=O)c2ccc(Cl)cc2)C1 (stereo unspecified)	x	51	x	x	x
Fc1c(F)c(F)c(/C=N/NC(=S)Nc2cccnc2)c(F)c1F	n	70.7	n	n	n
CCN(CCS(=O)(=O)c1ccc(Cl)cc1)C(=O)Nc1ccccc1	n	n	n	n	n
COc1ccccc1/C=N\Nc1cn[nH]c(=O)c1Cl	n	48	n	n	n
CCCOc1ccc(-c2c(C(=O)N/N=C/c3cccnc3)nnn2-c2nonc2N)cc1	n	n	n	n	n
COc1ccccc1/C=N/NC(=O)c1ccc2c(c1)OCO2	n	51	n	n	n
Nc1cc(N)cc(-c2nc3ccccc3o2)c1	n	72.4	x	n	x
